Screening data (PubChem BioAssay)
HT1080NT lethal: qHTS for induction of synthetic lethality in tumor cells producing 2HG: qHTS for the HT-1080-NT fibrosarcoma cell line | HT-1080-NT fibrosarcoma viability, CellTiter-Glo ATP luminescence, 48 h | Potency, µM (highest dose often 46.1 µM), without a hit: at the top dose activity, negative = less viability, actives largely listed as cytotoxic | actives 1.6% (n = 360,000) | AID 686970, 2013;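 also: NT is the 2HG producing partner of a matched IDH1 knockdown line; potency is read from the fitted curve at half-maximal effect; 0% = DMSO-treated cells and -100% = media-only wells without cells; nearly all actives have a fitted effect of over 55% in size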
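Compounds were tested in concentration-response format on HT-1080-NT cells for 48 hours at 37 degrees C. Cell viability came from CellTiter-Glo luminescence; curves were classified by r2, response magnitude and activity.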
DT40 TDP1 CPT: qHTS for Inhibitors of human tyrosyl-DNA phosphodiesterase 1 (TDP1): qHTS in cells in presence of CPT; chicken DT40 Tdp1-/-;hTDP1 cells + 20 nM CPT, ATP luminescence, 48 h; Potency, µM (top dose mostly 46.2 µM), without a hit: at the top dose activity change, negative = growth inhibition, usual class: inhibitors; actives 12% (n = 420,000); AID 686979, 2013; also: potency is read from the fitted curve at half-maximal effect; nearly all actives have a fitted effect of over 55% in size
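Chicken DT40 Tdp1-/- cells stably complemented with human TDP1 were seeded at 400 cells/well in medium containing 20 nM camptothecin, exposed to pin-transferred compounds, and grown at 37 °C for at least 48 hr. Viability was read as ATP luminescence.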
uPA generation: qHTS for Inhibitors of Cell Surface uPA Generation | actives 0.31% (n = 330,000) | Potency, µM (series often up to 38.3 µM), inactives show top-dose activity change, negative = inhibition, actives largely listed as inhibitors | cell surface uPA generation assay, qHTS; active = well fitted inhibition curve with a large enough effect; inconclusive = small, poorly fitted or top-dose-only effect; inactive = no such curve, though single readings can be large or run the other way; tested in mouse RAW 264.7 cells; also: potency is read from the fitted curve at half-maximal effect; nearly all actives have a fitted effect of over 55% in size
IL1B secr inh: qHTS for Inhibitors of Inflammasome Signaling: IL-1-beta AlphaLISA Primary Screen; AID 743279, 2014; activity change, % at 57.5 µM; THP-1 LPS/ATP IL-1B secretion, AlphaLISA, 16 h; active compounds read low; actives 4.7% (n = 360,000); in the data active = activity change below about -50%; inconclusive = mostly about -30% to -49%
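Secreted IL-1B measured by AlphaLISA bead assay after 16 h compound exposure of THP-1 cells; compounds (final up to 57.5 uM) added 1 h before LPS (250 ng/mL) and ATP (1.25 mM) stimulation; lower signal means less secretion.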
HT1080 IDH1KD tx: qHTS for induction of synthetic lethality in tumor cells producing 2HG: qHTS for the HT-1080-IDH1KD cell line; Potency, µM (top dose mostly 46.1 µM), inactives show at the top dose activity, negative = toxicity, usual class: cytotoxic; AID 686971, 2013; actives 2% (n = 360,000); HT-1080 IDH1 knockdown viability, ATP luminescence, 48 h;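 also: potency is read from the fitted curve at half-maximal effect; 0% = DMSO wells and -100% = cell-free medium wells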
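Cytotoxicity counter-line: IDH1KD HT-1080, 48 h, CellTiter-Glo. Curves classed by r2, magnitude and activity.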
DT40 TDP1 no CPT: qHTS for Inhibitors of human tyrosyl-DNA phosphodiesterase 1 (TDP1): qHTS in cells in absence of CPT. DT40 Tdp1-/- hTDP1 cells, no CPT, ATP luminescence, 48 h. Potency, µM (doses to about 46.2 µM), for the others: at the highest dose activity change, negative = growth inhibition, most hits filed as inhibitors. actives 15% (n = 420,000). AID 686978, 2013; also: potency is read from the fitted curve at half-maximal effect; nearly all actives have a fitted effect of over 55% in size
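Seeded 400 DT40-hTDP1 cells/well (vehicle DMSO, no 20 nM CPT); pinned compounds; ≥48 hr at 37 °C; CellTiter-Glo luminescence as viability measure.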
An asterisk follows results filed as active; ? = inconclusive; nt = no result shown; [ ] = dose if it differs, or a comment. Sampled rows, rich in hits. Any-hit rate of the full collection: about 19%. Unless noted, calls follow the shape of the dose curve; as a rule, active = well fitted curve in the direction sought with a large enough effect; inconclusive = small, poorly fitted or top-dose-only effect, or another doubt; inactive = no such curve, though single readings can be large; an effect the other way counts as inactive or inconclusive. Unless noted, % is scaled to controls: 0 for no effect and ±100 for the full control effect.

SMILES | HT1080NT lethal | DT40 TDP1 CPT | uPA generation | IL1B secr inh | HT1080 IDH1KD tx | DT40 TDP1 no CPT
C=CCNc1nc2cc(-c3ccc(C(=O)N4CCOCC4)cc3)sc2c(=O)n1C | ? | 16µM* | nt | 13 | ? | ?
CCCC[C@H](CN[C@@H](CNC)[C@H](C)CC)NCCC12CCC(CC1)C2 | ? | 2.6µM* | ? | -68* | ? | 3.7µM*
COc1cc(C#Cc2ccc3cc(CCO)oc(=O)c3c2)cc(OC)c1 | -8% | ? | -23% | -1 | -13% | 18µM*
O=C(Nc1ccc(Cl)cc1)Nc1ccon1 | -12% | 18µM* | ? | -20 | -19% | 15µM*
CS(=O)(=O)Nc1ccccc1C(=O)NCCSc1ccccc1 | -2% | 16% | -6% | 12 | 0% | 5%
CC(=NNC(=S)N1CCN(c2ccccn2)CC1)c1ccccn1 | -9% | 18µM* | -4% | 41 | ? | 16µM*
O=[N+]([O-])c1cc(S(=O)(=O)Nc2ccccc2)ccc1Nc1ccccc1 | 7.3µM* | ? | -8% | -9 | -28% | 15µM*
CCOc1ccc(NC(=O)Cn2nnc(-c3ccccc3NC(=O)CC)n2)cc1 | -13% | ? | 5% | 27 | -25% | 16µM*
O=C(NCc1ccco1)c1cc(-c2ccccc2)c(N2CCOCC2)s1 | -7% | -1% | -1% | -14 | -10% | -11%
COc1ccc(S(=O)(=O)NC2CCc3ccccc32)cc1OC (stereo not given) | -5% | -16% | 22% | 24 | -3% | -11%
Cc1cc(=O)c2cc(C(=O)Nc3ccccc3C)ccc2[nH]1 | nt | -13% | nt | nt | nt | -18%
CCCc1c(-c2ccc(F)cc2)ncn1CCc1ccccc1OC | ? | ? | nt | -6 | ? | 16µM*
O=C(Nc1ncccc1O)C1CCN(S(=O)(=O)c2ccc3ccccc3c2)CC1 | -7% | -7% | 6% | 2 | -4% | -15%
CC1(C)CC(=O)C2=C(C1)OC(N)=C([N+](=O)[O-])C2c1cccs1 (stereo not given) | 0% | 3% | -1% | 33 | 8% | -13%
CCOC(=O)[C@@H]1[C@H]2COc3ccc(Br)cc3[C@H]2N2C(=O)N(c3ccc(C)cc3)C(=O)[C@]12C | 10% | ? | 14% | 27 | 2% | ?
CN(C)C(=O)NC(Nc1ccc(Cl)cc1Cl)C(Cl)(Cl)Cl (stereo not given) | ? | ? | -21% | -5 | -23% | 18µM*
COc1ccc(/C=N/NC(=O)CCn2cnc(-c3ccccc3)c2-c2ccccc2)cc1 | 3.3µM* | 1.6µM* | 1.1µM* | 0 | 3.3µM* | 0.65µM*
CC(Oc1ccc(Cl)cc1Cl)C(=O)Nc1ccncc1 (stereo not given) | ? | 21µM* | -4% | -16 | ? | 9.2µM*
O=C(CSc1nc(C(F)(F)F)cc(=O)[nH]1)Nc1cccc2ccccc12 | 0% | -2% | -1% | 11 | -3% | -28%
O=C(Nc1ccc(-c2cn3ccccc3n2)cc1)c1cccs1 | -29% | 18µM* | -9% | -93* | ? | 15µM*
CC(C(=O)N(C)Cc1cccc(F)c1)N1CCN(S(=O)(=O)c2ccc3c(c2)OCCCO3)CC1 (stereo not given) | 1% | ? | -4% | -59* | -1% | ?
C(=C\c1ccccc1)/C=N/Nc1nc2ccccc2s1 | -8% | -16% | -7% | -3 | ? | -10%
c1ccc(CCNc2ccc3ncc(-c4cccc5ccccc45)n3n2)nc1 | -25% | ? | nt | 6 | -8% | ?
CCOC(=O)c1c(C)[nH]c(C(=O)OCc2ccc([N+](=O)[O-])cc2)c1C | -2% | ? | 6% | ? | -11% | -10%
Cc1ccc2oc(=O)c3cc(C(=O)NCCCN4CCc5ccccc5C4)sc3c2c1 | 0% | 18µM* | 18% | 3 | -3% | ?
SMILES | HT1080NT lethal | DT40 TDP1 CPT | uPA generation | IL1B secr inh | HT1080 IDH1KD tx | DT40 TDP1 no CPT
Cc1cc(OC(=O)Nc2ccccc2)ccc1Cl | 3% | 8% | nt | 2 | 4% | 4%
Cc1ccc(S(=O)(=O)N(CCCN2CCCC2=O)Cc2cc3c(C)ccc(C)c3[nH]c2=O)cc1 | 14% | 18µM* | -1% | -2 | 9% | 23µM*
Clc1ccc2c(c1)-c1ccccc1C1=NCCN12 | ? | -105% | nt | -103* | 18µM* | 1.6µM*
CC/C(=N/N=C(/CC)c1ccc(O)cc1)c1ccc(O)cc1 | 4% | 15µM* | -2% | 15 | -2% | 8.2µM*
CN(C)c1ncc2ncc(=O)n(Cc3cccs3)c2n1 | nt | ? | nt | nt | nt | 21µM*
O=S(=O)(/N=C(\c1ccccc1)N1CCOCC1)c1ccc(Cl)cc1 | -3% | ? | 3% | -3 | -7% | -21%
C[C@@H]1C(c2ccccc2)=NN(c2ccccc2)[C@H]1C(=O)N1CCOC1=O | -21% | ? | -11% | -19 | ? | ?
Cc1cc(=O)cc2oc3cc(N)c(-c4c(C)cc(O)cc4O)c(C)c3nc1-2 | nt | 5% | nt | nt | nt | -24%
O=C(c1cc(COc2ccc(F)cc2Cl)on1)N1CCC(OCc2cccnc2)CC1 | -2% | 16µM* | -4% | 12 | -6% | 9.2µM*
Cc1nc2ccccc2c(=O)n1NC(=O)/C=C/c1ccccc1 | 18% | -5% | 1% | 21 | 13% | -15%
CCCCCCCCCCCCCCCCCCN(CCCCCCCCCCCCCCCCCC)c1ccc(C=O)cc1 | nt | 9% | nt | nt | nt | 1%
O=S(=O)(NCc1ccccc1)c1cccs1 | 6% | 0.082µM* | -8% | 11 | -5% | -43%
NC(=S)N=Nc1c(O)n(Cc2ccc(Br)cc2)c2ccccc12 | ? | 5.2µM* | -17% | 13 | 3.7µM* | 4.6µM*
CC1(C(=O)Nc2ccc3c(c2)OCCO3)CN(S(C)(=O)=O)CC(=O)N1CCc1c[nH]c2ccccc12 (stereo not given) | 4% | -8% | nt | -23 | 5% | -10%
